Laboratory results taken from the supplement of paper PMC6555819.

Columns and labels:
Experiment in all cases: PBM binding z-score (relative to random genomic background probes); higher = stronger binding; sequences stand for … in GC…GCGATTGACAGCGTAGAATGAAGG
[1] = system: PPARg:RXRa DBDmut IVT, anti-RXR (DBD mutation: RXRa K156A/R161A, NR concentration 270 nM, RXRa partner concentration 90 nM)
Outline: (§1)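 The probes on custom Agilent 4×180K protein-binding microarrays were double-stranded, with 34-nt variable regions bearing direct-repeat seeds, single-nucleotide variants, half-site ablations and random human genomic background sequences. Incubation lasted 1 h with ligand-free nuclear receptor dimers in PBS pH 7.4, 2% milk, 0.02% Triton X-100, 1 mM DTT, 0.2 mg/mL BSA and 0.4 mg/ml salmon testes DNA. Antibodies against each partner (one per run) detected bound dimers, and fluorescence scans were regression-normalized. Binding z-scores take the random background probes as reference.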

[2] = system: PPARg:RXRa IVT, anti-PPARg (NR concentration 270 nM, RXRa partner concentration 90 nM)
Outline: as §1

[3] = system: PPARg DBDmut:RXRa IVT, anti-PPARg (DBD mutation: PPARg1 K132A/R137A, NR concentration 270 nM, RXRa partner concentration 90 nM)
Outline: as §1

[4] = system: PPARg DBDmut IVT, anti-PPARg (DBD mutation: PPARg1 K132A/R137A, NR concentration 270 nM)
Outline: as §1

[5] = system: PPARg homodimer (NR concentration 180 nM)
Outline: as §1

[6] = system: PXR:RXRa (NR concentration 270 nM, RXRa partner concentration 90 nM)
Outline: as §1

[7] = system: PXR homodimer (NR concentration 270 nM)
Outline: as §1

[8] = system: RARa:RXR (NR concentration 270 nM, RXRa partner concentration 90 nM)
Outline: as §1

[9] = system: RARa homodimer (NR concentration 270 nM)
Outline: as §1

[10] = system: RARb:RXRa (NR concentration 270 nM, RXRa partner concentration 90 nM)
Outline: as §1

[11] = system: RARb homodimer (NR concentration 270 nM)
Outline: as §1

[12] = system: RARg:RXRa (NR concentration 270 nM, RXRa partner concentration 90 nM)
Outline: as §1

[13] = system: RARg homodimer (NR concentration 270 nM)
Outline: as §1

[14] = system: RXRa DBDmut IVT, anti-RXR (DBD mutation: RXRa K156A/R161A, NR concentration 90 nM)
Outline: as §1

[15] = system: RXRa homodimer (NR concentration 180 nM)
Outline: as §1

[16] = system: THRa:RXRa (NR concentration 90 nM, RXRa partner concentration 90 nM)
Outline: as §1

[17] = system: THRa homodimer (NR concentration 90 nM)
Outline: as §1

[18] = system: VDR homodimer (NR concentration 270 nM)
Outline: as §1

| Sequence | PBM binding z-score [1] | PBM binding z-score [2] | PBM binding z-score [3] | PBM binding z-score [4] | PBM binding z-score [5] | PBM binding z-score [6] | PBM binding z-score [7] | PBM binding z-score [8] | PBM binding z-score [9] | PBM binding z-score [10] | PBM binding z-score [11] | PBM binding z-score [12] | PBM binding z-score [13] | PBM binding z-score [14] | PBM binding z-score [15] | PBM binding z-score [16] | PBM binding z-score [17] | PBM binding z-score [18] |
| --- | --- | --- | --- | --- | --- | --- | --- | --- | --- | --- | --- | --- | --- | --- | --- | --- | --- | --- |
| CCTACTGGGCCAAAAAGGTCAGTGATGCCGATAA | 3.45 | 3.63 | -0.398 | -1.18 | 2.33 | 2.55 | 0.561 | 3.29 | 1.18 | 3.67 | 4.09 | 3.5 | 3.5 | -0.472 | 2.87 | 2.11 | 0.0212 | 0.295 |
| TCTAGTTGGCCACGGAGGTCACACACGACGGGTA | 1.59 | 2.78 | 1.61 | 0.255 | 2.19 | 4.03 | 0.788 | 3.94 | 0.587 | 3.35 | 3.85 | 3.98 | 3.67 | 0.683 | 4.31 | 3.48 | 2.53 | 1.99 |
| AGTTACGGGTCAACGAGGTTATAGCACGCGTATA | 2.76 | 3.97 | 0.585 | 1.05 | 1.48 | 5.12 | 2.21 | 4.6 | 0.766 | 4.16 | 3.88 | 5.45 | 5.57 | 2.14 | 6.14 | 3.97 | 1.18 | 3.49 |
| ATATGTAGGTTATCCGGTCATTCAGTTTGCGCAT | 7.35 | 6.98 | 1.53 | 1.86 | 0.982 | 1.65 | 1.86 | 1.65 | 0.474 | 2.19 | 2.35 | 2.11 | 1.83 | 0.932 | 1.4 | 1.67 | 1.08 | 1.53 |
| AGTCAAAGTTCACTACGTAACGTAAGATTCAGCT | 0.373 | 1.98 | 1.52 | 1.04 | 1.69 | 3.72 | 2.5 | 2.71 | 1.15 | 4.47 | 3.36 | 4.55 | 5.09 | 4 | 3.76 | 1.4 | -0.394 | 3.71 |
| CCTAGCAGGCCAATATGGGTCACTCAAGGCTTGA | 3.27 | 4.11 | -0.447 | -0.637 | 0.511 | 1.14 | -0.649 | 1.65 | -0.474 | 1.44 | 2.09 | 1.38 | 1.31 | -0.181 | 1.36 | 2.5 | -0.509 | -0.211 |
| TCATATAGGTAAATGCTGGGTGAAAGTCCGATCT | 4.13 | 2.63 | 0.471 | 0.976 | 1.04 | 0.606 | 0.456 | 0.833 | 1.19 | 0.495 | 0.617 | 0.24 | 0.16 | 1.48 | 0.693 | 0.785 | 0.692 | 0.384 |
| CGTCCAAGGTCAGCAGCTCAGTGAAAGCGACGTG | 2.5 | 2.27 | -0.354 | -0.261 | 1.96 | 2.16 | -0.1 | 2.83 | 0.297 | 4.83 | 3.86 | 5.03 | 5.8 | 2.64 | 4.07 | 3.44 | 1.99 | 0.868 |
| CCTAGTTGGTCAAGGTCACAGACGCTATAGGTAC | 2.26 | 3.92 | 0.729 | 0.0985 | 3.27 | 4.21 | 2.19 | 4.66 | 2.61 | 4.28 | 4.33 | 4.74 | 5.11 | 2.16 | 4.88 | 4.13 | 4.27 | 3.55 |
| CCTTACGGGTCACGAGATTATAGCACGACGAGCG | 4.81 | 4.72 | 1.92 | 0.779 | 2.33 | 3.46 | 0.13 | 4.62 | 1.2 | 4.26 | 2.95 | 5.47 | 5.3 | 1.95 | 5.8 | 2.82 | 0.216 | 0.718 |
| CCGCCTGGGGCATAAGGTTACCATAAGCCAGCCC | -0.446 | -0.147 | -2.09 | -2.48 | 0.35 | 0.37 | -0.511 | 1.52 | -0.89 | 1.68 | 1.94 | 1.82 | 1.11 | -0.905 | 1.07 | 1.99 | 1.33 | -0.126 |
| CCTCGGAGGACAGGAGGTCAGAGCTGTCCGCTTT | 0.39 | 0.452 | -1.92 | -2.09 | 1.28 | 1.81 | -0.0765 | 2.05 | -0.0884 | 2.82 | 3.17 | 3.42 | 3.29 | 0.04 | 2.07 | 2.67 | 0.822 | 0.982 |
| ACTATTAGTTGTCTTAGGGCAACCGATACGACGC | 0.0563 | 0.447 | 1.35 | 1.18 | 0.545 | -0.171 | 0.0491 | -0.0308 | 0.604 | 0.618 | 0.406 | 0.149 | 0.589 | 0.518 | 0.061 | 1.03 | 0.603 | 0.0368 |
| TAGCCTATGTCATTCAGGGGCCAGTATAGAAAGC | 0.367 | 0.511 | -0.0468 | 0.315 | -0.12 | -0.141 | -0.435 | 0.125 | -0.558 | 0.742 | 0.708 | 1.65 | 0.547 | -0.121 | 0.203 | 0.454 | -0.611 | -0.479 |
| ATTAGTTGGTCAGCTGAGGTCACACACAATTCGG | 2.22 | 3.28 | 0.989 | 1.49 | 3.67 | 5.59 | 2.59 | 4.84 | 2.74 | 3.72 | 4.56 | 4.39 | 4.28 | 1.58 | 4.35 | 5.05 | 5.22 | 4.18 |
